Source: PubChem BioAssay (University of Kansas High Throughput Screening Laboratory)
Many of the other results were omitted from the sample, so hits are more common in it than they were.
mHTT CaM bind: mutant huntingtin-calmodulin interaction inhibitors – biochemical, AlphaScreen, primary screen. AlphaScreen His-mHTT/GST-CaM binding, luminescence. inhibition, % at 15 µM. 190,000 tested, 3.6% active;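 further: 0% = both proteins with DMSO and 100% = one protein alone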
Pf apPOL block: Pf-apPOL inhibitors, biochemical, fluorescence. Recombinant Pf-apPOL, molecular beacon fluorescence, 1.5 h. inhibition, % at 10 µM. 210,000 tested, 0.25% active. AID 1794808, 2022
An asterisk follows results filed as active; x = no result shown. No stated cut-off is given here; in the data, active means inhibition above about 50%; inactive means the rest.

SMILES	mHTT CaM bind	Pf apPOL block
Cc1ccc(-c2csc(NC(=O)c3ccc(Br)s3)n2)o1	12.9	-0.5
Nc1c(C(=O)O)sc2nc3c(cc12)CCCC3	-3.5	x
O=C(NCc1ccccc1)O[C@@H]1C[C@H]2C[C@@H]1[C@H]1CCCCN1C2	17.8	-3.2
CC1CCN(C(=O)C2c3ccccc3CCN2CC(=O)N2CCCCCC2)CC1 (configuration not stated)	4.6	-0.9
C=CCNC(=O)c1c[nH]c2ccc(S(=O)(=O)N(CC)c3ccc(F)cc3)cc2c1=O	15.0	-10.2
O=C(Nc1nc2c(s1)CCCC2)C(c1ccccc1)n1cccc1 (configuration not stated)	94.9*	19.4
Cn1c(=O)c2c(nc3n2CC(c2ccc([N+](=O)[O-])cc2)=NN3)n(C)c1=O	2.0	-3.1
Cc1c(NC(=O)C2CC(c3ccccc3F)=NO2)c(=O)n(-c2ccccc2)n1C (configuration not stated)	-6.7	-0.9
Cc1[nH]nc(-c2ccccc2)c1NC(=O)C(C)(C)C	-3.9	3.9
CN1C/C(=C\c2ccccc2F)C(=O)/C(=C/c2ccccc2F)C1	31.0	-2.1
CC1=CC(=NS(=O)(=O)c2ccc(Cl)cc2)C(C)=CC1=O	65.0*	-1.6
CCC1=NN(C(=O)c2cccc(Cl)c2)C(O)(c2ccc(Br)cc2)C1 (configuration not stated)	89.0*	4.2
O=C(Nc1cccnc1)C1C(c2ccccc2)C1(Cl)Cl (configuration not stated)	-7.0	-2.9
Clc1ccccc1-c1nc(COc2ccc3c(c2)OCO3)no1	5.4	0.5
Cc1cc(S(=O)c2cc(C)cc(C(C)(C)C)c2O)c(O)c(C(C)(C)C)c1	72.3*	x
COc1cccc(C(=O)Nc2nn(C)c3cccc(F)c23)c1	x	-10.8
O=C(Nc1cnc(N2CCCC2)nc1)c1ccc(C(F)(F)F)cc1	0.4	-9.0
Cc1ccccc1NC(=O)C1CC(=O)N(CCc2c[nH]c3ccc(F)cc23)C1 (configuration not stated)	8.6	1.8
COc1cc(C2CC(=O)Nc3n[nH]c(-c4ccc(Cl)cc4)c32)cc(OC)c1OC (configuration not stated)	100.1*	1.0
CC1(C(=O)NCc2ccc(F)cc2)CCCN(S(=O)(=O)c2ccc(F)c(Cl)c2)C1 (configuration not stated)	94.7*	0.3
CCC(C)NC(=O)NC1(C(F)(F)F)Oc2ccccc2O1 (configuration not stated)	-6.0	2.3
Cn1nc(C(=O)NCc2ccccc2)c2c1CCN(C(=O)c1ccccc1)C2	36.5	1.3
COc1ccc(N2CCN(c3ncc4c(n3)CCN(Cc3ccccc3C)C4)CC2)cc1	10.4	-1.7
CCOc1ccc2c(c1)-c1c(ssc1=S)C(C)(C)N2	51.2*	x
O=C(Nc1ccccc1F)c1ccc2nc(-c3ccco3)c(-c3ccco3)nc2c1	-0.6	2.8
SMILES	mHTT CaM bind	Pf apPOL block
COc1ccc(C2CC(=O)C3=C(C2)Nc2ccccc2NC3c2ccc(Cl)s2)cc1OC (configuration not stated)	56.0*	5.1
COc1ccc(NC(=O)N2CCN(c3ccc(-n4nc(C)cc4C)nn3)CC2)cc1	8.6	-9.0
O=C(NCCc1ccccc1)NCCC1CCN(C(=O)Nc2cccc(Cl)c2)CC1	5.6	-2.5
NS(=O)(=O)c1ccc2c(c1)C1C=CCC1C(C1CC=CCC1)N2 (configuration not stated)	94.9*	-3.2
Cc1cccc(C(=O)N2N=C(c3cccc(Br)c3)CC2(O)C(F)(F)F)c1 (configuration not stated)	19.0	0.5
Cc1ccc(N2CCN3c4ccccc4CC(C(=O)N4CCSCC4)C3C2)cc1 (configuration not stated)	57.6*	-1.0
Cc1ccc(O)c(NC(=O)CSc2n[nH]c(C)c2[N+](=O)[O-])c1	13.0	11.1
O=C(Nc1ccccc1C(F)(F)F)OCCCN1CCC2(CCC(c3ccccc3)CC2)C1=O (configuration not stated)	92.6*	0.3
CC(C)(C)C1CCc2c(sc3c2C(=O)NC(c2ccccc2)N3)C1 (configuration not stated)	0.0	-10.6
O=C(CCCOc1ccc(Cl)cc1Cl)NO	2.3	6.6
O=Cc1ccc(OCc2cccc([N+](=O)[O-])c2)c(Br)c1	-2.5	-5.0
CC(=O)Nc1ccc(C(=O)N2CCN(c3ccccc3)CC2)c(N2CCCCC2)c1	-11.2	1.7
N#CC(=Cc1ccco1)c1ccc([N+](=O)[O-])cc1	x	-3.9
Cc1c(NC(=O)c2cc([N+](=O)[O-])ccc2Cl)c(=O)n(-c2ccccc2)n1C	-1.0	-1.0
CCc1cc(-c2[nH]ncc2-c2ccc(F)cc2)c(O)cc1OC	74.0*	9.1
O=C(Nc1nnc(C2CC(=O)N(c3ccccc3)C2)o1)c1ccccn1 (configuration not stated)	100.1*	-212.7
O=[N+]([O-])c1ccc(-c2nnn(CNc3ccccc3)n2)cc1	53.0*	-2.5
CSc1c(CC(=O)NCCO)n(C)c2ccc(C)cc12	-1.2	-11.9
COc1ccc(-c2csc(Nc3ccc(O)cc3)n2)cc1OC	70.7*	-4.5
CC1CCCN(C(=O)c2ccc3c(c2)nc2n3CCN(C3CCCCC3)C2=O)C1 (configuration not stated)	0.7	-0.2
O=C(NCc1ccccc1)c1nc(-c2ccncc2)cs1	12.8	-5.0
COc1ccccc1Nc1nc(-c2cccnc2)cs1	25.0	-2.5
CCc1ccc2cc(-c3ccc(Cl)cc3)cn2c1	59.0*	-1.6
Cc1nnc(C2CCCN(C(=O)c3cc(-c4cccs4)[nH]n3)C2)s1 (configuration not stated)	-8.2	-9.5
CCc1ccccc1Nc1nc(-c2ccccn2)cs1	99.0*	-1.8
SMILES	mHTT CaM bind	Pf apPOL block
O=C(NCc1ccccc1)NC1CC(=O)N(C2CC2)C1 (configuration not stated)	-9.8	-6.9
CCOC(=O)c1ccc(NC(=O)COc2c(F)c(F)c(F)c(F)c2F)cc1	x	-7.0
CC1=NN(C(=O)Cc2ccccc2)C(O)(c2ccc(Br)cc2)C1 (configuration not stated)	16.0	-0.7
Cn1ccc2c(-c3ccc(F)cc3)cc3c(c21)C1CCC3C1 (configuration not stated)	22.3	2.4
CCCc1cc2c(=O)c(-c3ccccn3)c(C)oc2cc1OC	0.0	-1.4
CCC(C)NC(=O)c1cnn2c(C)c(Cc3cccc(Cl)c3)c(C)nc12 (configuration not stated)	82.0*	-5.8
COc1ccc(-c2nnc(C)c(NCc3ccccc3)n2)cc1	41.0	-4.0
O=C1CCN(CCc2ccccc2)CCN1[C@H](CSc1ccc(Br)cc1)c1ccccc1	20.7	-4.0
Fc1cccc(NCc2ccc3c(c2)OCO3)c1	-11.9	-7.6
CCCn1cc2c3c(cccc31)CN(C(=O)COc1ccc(F)cc1)CC2	54.8*	-3.0
O=C(Nc1ccc2c(c1)OCO2)c1cnn2c1NC(c1cccs1)CC2C(F)(F)F (configuration not stated)	7.0	75.9*
Cc1nc2ncccn2c1-c1csc(N)n1	-1.4	x
